Source: PubChem BioAssay (National Center for Advancing Translational Sciences (NCATS))
TDP1 cell CPT – qHTS for Inhibitors of human tyrosyl-DNA phosphodiesterase 1 (TDP1): qHTS in cells in presence of CPT; chicken DT40 Tdp1-/-;hTDP1 cells + 20 nM CPT, ATP luminescence, 48 h; Potency, µM (top dose mostly 46.2 µM), hits mostly inhibitors; 420,000 tested, 12% active; also: nearly all actives have a fitted effect of over 55% in size
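Chicken DT40 Tdp1-/- cells complemented with human TDP1, 400 cells/well, exposed to compounds plus 20 nM camptothecin for at least 48 h at 37 C; viability read as ATP content by CellTiter-Glo luminescence.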
TGFb inhibitor – qHTS for Inhibitors of TGF-b; HepG2 CAGA-GFP TGF-b/SMAD3 reporter, GFP fluorescence, 18 h; TGF-beta stimulated, 500 pg/mL final; 410,000 tested, 1.2% active; Potency, µM (titrated, usually from 46.1 µM), hits mostly inhibitors; also: nearly all actives have a fitted effect of over 65% in size
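Per well, imaged GFP fluorescence of HEPG2 CAGA-GFP cells gives the signal; cells get compound, then TGF-beta (500 pg/mL final), 18 h at 37 degrees C; %Activity versus -TGF-beta and +DMSO controls.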
HepG2 viability – qHTS for Inhibitors of TGF-b: Cytotox Counterscreen | HepG2 CAGA-GFP viability, ATP luminescence, 18 h | Potency, µM (doses to about 46.1 µM), hits mostly cytotoxic | 410,000 tested, 0.76% active
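CellTiter-Glo luminescence gave cytotoxicity after 18 hours at 37 degrees C. The cells were HepG2 CAGA-GFP in 1% FBS DMEM, stimulated with 500 pg/mL TGF-beta after compound addition. %Activity was normalised to no-cell wells (complete cell-killing) and DMSO (no toxicity), and curves were fitted and classified.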
TDP1 inh – qHTS Assay for Inhibitors of Tyrosyl-DNA Phosphodiesterase (TDP1); 350,000 tested, 0.28% active; Potency, µM (highest dose often 130 µM), usual class: inhibitors; recombinant TDP1, AlphaScreen DNA substrate cleavage; also: nearly all actives have a fitted effect of over 40% in size
Target sequence (Q9NUW8 whole entry, looked up): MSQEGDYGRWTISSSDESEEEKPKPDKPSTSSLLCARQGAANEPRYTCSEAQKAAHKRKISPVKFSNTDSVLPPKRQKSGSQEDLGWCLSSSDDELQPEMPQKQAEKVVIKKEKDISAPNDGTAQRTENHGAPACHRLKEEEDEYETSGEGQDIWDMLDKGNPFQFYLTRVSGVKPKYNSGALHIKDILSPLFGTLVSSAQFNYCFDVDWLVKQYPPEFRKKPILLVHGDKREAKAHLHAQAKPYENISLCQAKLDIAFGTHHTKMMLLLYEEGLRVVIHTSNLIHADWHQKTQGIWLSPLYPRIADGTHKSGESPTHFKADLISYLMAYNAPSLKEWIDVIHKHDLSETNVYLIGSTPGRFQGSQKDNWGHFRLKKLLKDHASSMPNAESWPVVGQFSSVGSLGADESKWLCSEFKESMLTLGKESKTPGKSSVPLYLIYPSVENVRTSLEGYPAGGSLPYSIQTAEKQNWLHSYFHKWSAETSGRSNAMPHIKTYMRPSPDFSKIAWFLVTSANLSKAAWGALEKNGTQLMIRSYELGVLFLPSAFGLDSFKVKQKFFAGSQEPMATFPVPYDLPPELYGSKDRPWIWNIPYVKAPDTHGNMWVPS
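Steps: enzyme plus compound, 15 min RT; add biotin/phosphotyrosine-FITC oligonucleotide (15 nM final), react 5 min; add donor/acceptor beads (10 ug/ml final), 10 min; read AlphaScreen. Tdp1 at 1 nM final.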
TDP1 cell noCPT – qHTS for Inhibitors of human tyrosyl-DNA phosphodiesterase 1 (TDP1): qHTS in cells in absence of CPT | DT40 Tdp1-/- hTDP1 cells, no CPT, ATP luminescence, 48 h | AID 686978, 2013 | Potency, µM (top dose mostly 46.2 µM), hits mostly inhibitors | 420,000 tested, 15% active; also: nearly all actives have a fitted effect of over 55% in size
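Stably hTDP1-transfected Tdp1-null chicken DT40 cells were treated with library compounds minus camptothecin and grown for at least 48 hr at 37 °C, after which cellular ATP was quantified by luminescence.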
IL-1B inflam inh – qHTS for Inhibitors of Inflammasome Signaling: IL-1-beta AlphaLISA Primary Screen. AID 743279, 2014. THP-1 LPS/ATP IL-1B secretion, AlphaLISA, 16 h; stronger effect = lower value. activity change, % at 57.5 µM. 360,000 tested, 4.7% active; in the data active = activity change below about -50%; inconclusive = mostly about -30% to -49%
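THP-1 cells pretreated 1 hr with compounds (up to 57.5 uM final), then stimulated with LPS (250 ng/mL final) plus ATP (1.25 mM final); secreted IL-1B measured by AlphaLISA after 16 hr, decreased signal indicating inhibition.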
Numbers stand for hits; – = inactive; ? = inconclusive; · = no result given; [ ] = remark or other dose. This is a sample that favours compounds with a hit; in the whole collection about 18% have one here. Unless noted, calls follow the shape of the dose curve; as a rule, active = well fitted curve in the direction sought with a large enough effect; inconclusive = small, poorly fitted or top-dose-only effect, or another doubt; inactive = no such curve, though single readings can be large; an effect the other way counts as inactive or inconclusive.

SMILES	TDP1 cell CPT	TGFb inhibitor	HepG2 viability	TDP1 inh	TDP1 cell noCPT	IL-1B inflam inh
COc1ccc(-c2sc3ccc(N4CCOCC4)cc3c2C#Cc2ccsc2)cc1	18µM	–	–	–	?	–
COc1cc(OC)c(NC(=O)Nc2ccc(OC)c(OC)c2)cc1Cl	–	–	–	–	–	–
CCc1ccc(-n2ccc(=O)c(C(=O)O)n2)cc1	–	–	–	·	?	–
CC1(C)CC(=O)N(c2cccc(C(F)(F)F)c2)C(=O)C1	?	–	–	–	–	–
c1ccc(C(Cc2nc(-c3ccccn3)no2)c2ccccc2)cc1	?	?	–	–	16µM	–
CCC(=O)Nc1ccc2c(c1)nc(CN1CCN(C(C)=O)CC1)n2C	–	–	–	–	–	–
CC1=NN(C(=O)c2cccnc2)C(O)(C(F)(F)F)C1 (stereo not given)	–	–	–	–	–	–
Cc1cc(Nc2ccccc2O)c2ccccc2n1	?	–	–	–	?	-63
Cc1ccc(C)c2sc(NC(=O)c3ccc(S(=O)(=O)N4CCC(C)CC4)cc3)nc12	?	–	–	–	16µM	·
Cc1ccc(-n2ncc3c(NCCC4=CCCCC4)ncnc32)cc1C	10.3µM	–	–	–	?	·
O=C(NCc1ccccc1)C1(c2cccc(F)c2)CCCC1	?	–	–	–	?	–
COc1ccc(NCC(O)Cn2c(C)c(C)c3ccccc32)cc1 (stereo not given)	?	?	–	–	?	-173
Cc1ccccc1-c1nc2cc(NC(=O)Cc3ccc(Cl)cc3)ccc2o1	?	–	–	–[12.3 µM]	21µM	·
CC1=C/C(=C\c2ccc(N(C)C)cc2)c2ccccc21	?	–	–	·	?	·
Cc1cccc(C)c1Nc1c(-c2ccc(O)cc2)nc2sccn12	6.5µM	?	–	–	7.3µM	·
CCOc1ccc(S(=O)(=O)Nc2cc3c(C(=O)OC)c(COC)oc3c3ccccc23)cc1	5.2µM	–	–	·	3.7µM	·
COc1cccc(CNC(=O)CCc2c(C)c3cc4c(C)c(C)oc4cc3oc2=O)c1	?	–	–	–	?	·
COc1ccc(OCc2ccc(-c3nc(C#N)c(NCc4ccc(F)cc4)o3)o2)cc1	?	?	–	–	23µM	·
Cc1cccc(C)c1NC(=O)c1cccc(N2C(=O)C3CCC(C)CC3C2=O)c1 (stereo not given)	–	–	–	–	–	–
C[C@H]1Cc2c(-c3ccccc3)nc3c(c2CO1)CN(C(=O)c1cc(I)ccc1F)CC3	·	·	·	–[12.3 µM]	·	·
Cc1ccc(-c2c(C(=O)N3CCN(c4cccc(C)c4C)CC3)oc(=O)c3ccccc23)cc1	?	–	–	–	21µM	·
Clc1ccccc1-c1ccc2ncnc(NCc3cccs3)c2c1	·	?	–	–	·	·
CN1CC(=O)Nc2cc(C(=O)O)ccc21	–	–	–	–	–	·
Cc1ccc(NC(=O)CCc2c(C)nn(-c3ccc(N4CCCCC4)nn3)c2C)cc1	?	–	–	–	–	–
CCOC(=O)c1ccc2c(c1)N(CC(=O)Nc1ccc(C)cc1C)C(=O)c1ccccc1S2	·	–	–	–	·	·
SMILES	TDP1 cell CPT	TGFb inhibitor	HepG2 viability	TDP1 inh	TDP1 cell noCPT	IL-1B inflam inh
CC(C(=O)N1CCOCC1)N1C(=O)c2cccc3cccc(c23)C1=O (stereo not given)	–	–	–	–	–	–
COc1ccc(C(C)=O)cc1Cn1c(C)c(C(=O)NCc2cccc(C)c2)sc1=O	?	?	–	·	?	-79
Cc1ccc(NC(=O)c2cnc(SCC(=O)NCC3CCCO3)n(C)c2=O)cc1C (stereo not given)	21µM	–	–	·	23µM	-98
CC(C)NC(=O)c1ccc2c(c1)N(Cc1cccc(Cl)c1)C(=O)c1ccccc1S2=O (stereo not given)	21µM	–	–	–	?	·
N#Cc1ccc(NC(=O)COCc2cc(-c3ccc4c(c3)OCO4)on2)cc1	?	–	–	–	?	·
O=S(=O)(NCCCCCNS(=O)(=O)c1ccccc1)c1ccccc1	?	–	–	–	26µM	–
O=C(Nc1ccc(F)cc1)c1nc[nH]c1C(=O)Nc1ccccc1[N+](=O)[O-]	?	–	–	–	1.3µM	–
O=C(COC(=O)c1cccc([N+](=O)[O-])c1)NC1CCCC1	–	–	–	·	–	–
COc1cccc(C2(CC(=O)N3CCC(c4nc5ccccc5o4)CC3)CC(=O)N(C)C2=O)c1 (stereo not given)	–	·	·	·	–	·
COc1ccc(/C=C2\SC(=S)N(CCC(=O)NCCc3ccc(O)cc3)C2=O)cc1	?	–	–	–	16µM	–
COc1ccc(OC)c(S(=O)(=O)N(C)CC(=O)N2CCN(c3cccc(Cl)c3)CC2)c1	?	–	–	–	18µM	–
CC(=O)Nc1ccc(OC(F)(F)C(F)F)c(NC(C)=O)c1	–	–	–	–	–	–
COC(=O)[C@H]1O[C@@H](c2cc(OC)c(C)c(OC)c2OCc2ccccc2)[C@H](C)[C@H]2O[C@@]12C	·	·	·	–	·	·
Cc1ccc(S(=O)(=O)N(C)Cc2ccc(C(=O)N/N=C/c3ccc(OC(F)F)cc3)cc2)cc1	15µM	?	–	–	21µM	–
O=C(NC1CCCCC1)C(c1ccccc1F)N(Cc1ccco1)C(=O)Cn1nnc2ccccc21 (stereo not given)	?	–	–	–	18µM	–
COc1ccccc1-c1cc(C(F)(F)F)nc(S(=O)(=O)CCCC(=O)Nc2cc(OC)c(OC)c(OC)c2)n1	?	–	–	–	21µM	·
Cc1ccc(C(=O)NNC(=O)c2ccc(S(=O)(=O)N3CCCCC3)cc2)cc1	5.2µM	–	–	?	23µM	–
COc1ccc(S(=O)(=O)N(C)CC(=O)N2CCCC2)cc1OC	–	–	–	–	–	–
O=C(NCCC1=CCCCC1)c1ccc2c(c1)N(Cc1cccc(Cl)c1)C(=O)c1ccccc1S2=O (stereo not given)	?	–	–	–	?	·
Cc1ccc(Sc2ccc(N3CCC(C(=O)Nc4ccc(C)c(F)c4)CC3)nn2)cc1	–	–	–	–	?	·
